From PubChem BioAssay
SKKanGAS inh – SKKanGAS growth inhibition; S. pyogenes SKKanGAS, kanamycin growth, BacTiter-Glo, 6 h; AID 1662; inhibition, % at 7.5 µM; 300,000 compounds, 1.3% hits;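 active = mean replicate score, as percent of positive control median, at least 50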;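 note: strain carries kanamycin resistance gene driven by streptokinase promoter and grows in 40 µg/ml kanamycin; loss of luminescence reflects streptokinase promoter inhibition or plain growth inhibition; 0% = median of DMSO wells and 100% = positive control at its reference dose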
CSC inhib – blocks cancer stem cells; cancer stem cell-like cells viability, luminescence; inhibition, % at 7.5 µM; 300,000 compounds, 1.1% hits; AID 2717; in the data active = inhibition above about 75%; tested in HMLE shEcad cells
KLF5 inh – kruppel-like factor 5 inhibition | DLD-1 KLF5 promoter-luciferase reporter, luminescence | inhibition, % at 5 µM | 290,000 compounds, 0.23% hits | AID 1700;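 active = inhibition above a per-plate limit of that plate's mean compound inhibition plus 3 SD, cut at about 60% in these data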;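 note: 0% = DMSO wells and 100% = LY294002 at 200 µM; higher means less KLF5 promoter-driven luciferase light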
aSyn 5UTR inh – MLPCN primary screen, SNCA 5' untranslated region. alpha-synuclein 5'UTR reporter, inhibitor activity. inhibition, % (tested at 7.5 µM). 300,000 compounds, 0.82% hits; in the data active = inhibition above about 60%;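 note: H4 neuroglioblastoma cells stably carrying SNCA 5'UTR luciferase fusion; 0% = DMSO wells and 100% = positive control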
IEC-6 cytotox – IEC-6 cytotoxicity, counter-screen for KLF5 inhibitors | luminescence viability | inhibition, % at 5 µM | 290,000 compounds, 0.78% hits | AID 1825; in the data active = inhibition above about 22%;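 note: 0% = plate median of test compound wells and 100% = cytotoxic reference compound wells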
Numbers without * were called inactive; ? = inconclusive; · = not tested or not shown. Rows were chosen to be rich in hits. Some 3% of all compounds tested hit in one or more screens of this group.

SMILES	SKKanGAS inh	CSC inhib	KLF5 inh	aSyn 5UTR inh	IEC-6 cytotox
COC(=O)c1ccccc1NC(=O)CSc1nnc(-c2cccnc2)n1N	2	8	-20	-1	-3
CC(C)(C)c1ccc(C(=O)Nc2nnc(Cc3c[nH]c4ccccc34)s2)cc1	24	96*	-6	-11	3
Cc1ccc(C(C#N)c2ccc3c(C(F)(F)F)cc(C(F)(F)F)nc3n2)cc1 (centres undefined)	10	86*	-16	3	5
CC(C)(C)c1nnc2cccc(Cl)n12	-15	-12	0	-24	3
CCOC(=O)C(C#N)(Cc1cc(OC)cc(OC)c1)Cc1cc(OC)cc(OC)c1	-3	12	·	-1	·
COC(=O)c1ccc(NC(=O)c2sc3nc(-c4ccccc4)cn3c2C)cc1	71*	-6	12	-28	-3
O=C(O)c1cn(-c2ccccc2)nc1C(=O)O	-10	5	-17	17	3
CC(=O)C1=C(c2ccc(Br)cc2)C(=O)c2ccccc2C1=O	66*	114*	-17	24	6
Cc1ccc([N+](=O)[O-])cc1S(=O)(=O)Nc1ccccn1	-19	11	-10	-18	8
C=CCc1cc(Cl)ccc1OCCOCCNC(C)CC (centres undefined)	2	131*	-3	9	-1
CC(=O)Nc1ccc(SCC(=O)c2cc(C)n(-c3ccccc3)c2C)cc1	-2	84*	14	17	-9
Cc1cccc(NC(=O)[C@H](Cc2c[nH]c3ccccc23)NC(=O)[C@@H]2Cc3ccccc3CN2)c1	5	42	20	32	-2
Clc1ccc(CN=C2Nc3ccccc3CS2)cc1	11	6	-109	-182	-6
Cc1ccccc1NC1=C/C(=N\S(=O)(=O)c2cccs2)c2ccccc2C1=O	90*	-8	-20	114*	0
Cn1c(N)c(C(=O)CSc2nn(-c3ccc(F)cc3)c(=S)s2)c(=O)n(C)c1=O	·	11	·	·	·
NC(=O)c1ccc(NC(=O)COC(=O)c2c3c(nc4ccccc24)/C(=C\c2cccs2)CCC3)cc1	91*	115*	0	18	-3
O=C1C2C(c3ccccc3)(C(=O)N1c1ccc(Cl)cc1)C2(c1ccccc1)c1ccccc1 (centres undefined)	-9	75*	-8	35	1
O=C(c1cc(-c2ccc3c(c2)OCO3)on1)N1CCN(c2ccccc2)CC1	-3	44	-84	-245	-7
Cc1cccc(NC(=O)c2sc(Cl)nc2-c2ccccc2)c1	67*	-5	-21	-27	-3
O=S1(=O)Nc2c(ccc3cccnc23)-c2ccccc21	112*	96*	55	6	67*
O=C(N/N=C\c1c(O)ccc2ccccc12)c1ccc(S(=O)(=O)N2CCCCC2)cc1	38	100*	-9	114*	-4
C=CCn1c(O)c(N=NC(=S)Nc2ccccc2C)c2cc(S(=O)(=O)N3CCOCC3)ccc21	-2	31	3	80*	9
O=C1/C(=C/c2ccc(O)cc2)SC(=S)N1Cc1cccnc1	-7	7	-19	-28	1
Cc1cc2nc(C)c(Cl)c(=O)n2[nH]1	-1	-2	-11	4	2
O=C(OCc1ccccc1)N1CCCC1/C=C/CN1CCOCC1 (centres undefined)	-10	-2	-4	15	1
SMILES	SKKanGAS inh	CSC inhib	KLF5 inh	aSyn 5UTR inh	IEC-6 cytotox
CCOc1ccc(-n2c(C)cc(/C=C3/C(=N)N4C(=NC3=O)SN=C4S(C)(=O)=O)c2C)cc1	84*	20	-34	4	1
COc1ccccc1N1CCN(Cc2cc(=O)c(OCC#N)co2)CC1	-2	-13	-12	-14	2
OCCCn1c(CCNc2nc(-c3ccc(Cl)cc3)cs2)nc2cc(C(F)(F)F)ccc21	13	78*	·	-8	·
COc1ccc(OC)c(-c2nnc3n2N=C(c2ccc(OC)c(OC4CCCC4)c2)CS3)c1	·	66	·	·	·
COc1ccccc1-c1cc(C(F)(F)F)nc(S(=O)(=O)CCCC(=O)NCc2ccc(F)cc2)n1	-8	77*	-23	-20	0
COc1ccc(-n2c(O)c(/C=N/NS(=O)(=O)c3ccc(C)cc3)c3ccccc3c2=O)cc1OC	16	12	-11	0	-4
CCCCCCC[C@@H](C/C=C/CCC(=O)N(C)C/C(=C/Cl)C/C(=C\C(=O)N1CC(OC)=CC1=O)OC)OC	·	140*	·	·	·
O=C(NCCc1ccccc1)[C@@H]1CC=C[C@@H]2CCN(C3CCCCC3)C(=O)[C@@H]21	2	-7	·	15	·
COc1ccc(NC(=O)CC2C(=O)N(C)C(=S)N2CCc2ccc(F)cc2)cc1 (centres undefined)	6	46	-14	6	2
O=[N+]([O-])c1cc(O)c2ncccc2c1	?	13	15	70*	16
COc1ccc(CCNC(=O)CNS(=O)(=O)c2ccc(F)c(Cl)c2)cc1OC	-6	6	-3	6	-7
O=C(CN(c1cccc([N+](=O)[O-])c1)S(=O)(=O)c1ccccc1)NCc1cccnc1	1	-5	-17	-17	0
Cc1cc(=O)oc2cc(OCC(=O)N3CCN(C(=O)C4COc5ccccc5O4)CC3)ccc12 (centres undefined)	78*	14	-37	7	2
CC(=O)Nc1ccc(S(=O)(=O)N(C)c2ccccc2)cc1	5	26	-32	17	0
O=C(N/N=C/c1ccc(O)cc1)c1cc(-c2ccc3c(c2)OCO3)n[nH]1	4	127*	-7	-60	-2
CC1=C([N+](=O)[O-])C(c2cccc(Br)c2)C2=C(N1)c1ccccc1C2=O (centres undefined)	44	53	48	90*	77*
O=C(/C=C/c1ccccc1)c1ccc2c(c1)OCO2	-2	9	-110	-206	0
CC(C)CSC1=NSC2=NC(=O)/C(=C\c3coc4ccccc4c3=O)C(=N)N12	61*	34	-34	-16	-2
O=C1C(Nc2cccc(O)c2)=C(N2CCCCC2)C(=O)c2ccccc21	3	·	-34	-14	-4
COc1cccc(/C=N/Nc2cc(-n3nc(C)cc3-c3ccccc3)ncn2)c1O	117*	·	-38	110*	-6
Cc1ccc(C(=O)c2ccc(O)cc2)cc1C	·	-7	-46	·	2
CCOc1ccc(NC(=O)CN(C)C(=O)c2ccccc2-n2cnnn2)cc1OCC	-5	-9	·	7	·
COc1ccc(C(=O)/C(C#N)=N/Nc2cccc([N+](=O)[O-])c2)cc1	51*	·	-46	-3	11
CCc1noc(C)c1C(=O)Nc1cccc2ncccc12	7	-8	-26	-6	-9
OC(CNCCc1ccc(C(F)(F)F)cc1)COC(c1ccccc1)c1ccccc1 (centres undefined)	16	107*	-6	24	-1
SMILES	SKKanGAS inh	CSC inhib	KLF5 inh	aSyn 5UTR inh	IEC-6 cytotox
Cc1ccc2c(c1)c1c(n2CC(O)CNC2CCCCC2)CCCC1 (centres undefined)	-4	77*	-6	38	-4
Oc1ccc(/C=N/Nc2cccc3cccnc23)c(O)c1	6	·	-30	-405	-1
N#C/C(=N\Nc1ccccc1)C(N)=S	43	8	9	18	-3
CC(=O)N1CCN(C2c3cccc4cccc(c34)C2NS(=O)(=O)c2ccccc2)CC1 (centres undefined)	-6	11	-24	-25	3
Cc1ccc(C(=O)C(c2ccccc2)N2Cc3ccccc3C2=N)cc1 (centres undefined)	?	111*	-6	-13	-1
CCOc1cccc(-c2c(C(=O)N/N=C(\C)c3ccccn3)nnn2-c2nonc2N)c1	32	-12	58	90*	52*
